For 34 molecules, Potency, outcome and activity, negative = inhibition results are on record in PubChem BioAssay (NCATS).

Experiment [1] deals with Pyruvate kinase (Leishmania mexicana) (UniProt Q27686). Description: qHTS Validation Assay for Inhibitors of Leishmania Mexicana Pyruvate Kinase (AID 945). Particulars: purified L. mexicana pyruvate kinase, enzyme activity, E451W mutant enzyme; series mostly up to 57.5 µM. In short, it runs like this: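 Mutant LmPYK (E451W), 0.2 nM, plus 0.5 mM PEP and 0.1 mM ADP in 50 mM imidazole pH 7.2 containing 0.01% Tween 20 and 0.05% BSA. Incubated 1 h at room temperature; luminescence via PKLight, normalized to DMSO.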
In general terms: Quantitative high-throughput screening tests each substance at several concentrations.

Experiment [2] deals with Alpha-galactosidase (Coffea arabica) (UniProt Q42656). Description: Counterscreen for Glucocerebrosidase Inhibitors: qHTS Assay for Coffee Bean alpha-Galactosidase at pH 4.5 (AID 957). Particulars: purified coffee bean alpha-galactosidase, fluorogenic substrate; series mostly up to 76.9 µM. The procedure, abridged:
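Fluorogenic qHTS at pH 4.5 (citrate buffer with Tween-20): 2 nM enzyme, 80 uM 4-MU-alpha-galactoside substrate, compound titrated 0.7 nM to 77 uM, 20 min room temperature. Glycine/NaOH stop; 4-MU read Ex 365/Em 440; Hill-equation AC50 against no-enzyme and enzyme controls.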
(In general: The purpose of a counterscreen is to sort out artefacts and off-target activity.)

For experiment [3] the target is unchanged. Description: Counterscreen for Glucocerebrosidase Inhibitors: qHTS Assay for Coffee Bean alpha-Galactosidase at pH 5.9 (AID 998). As to conditions: coffee bean alpha-galactosidase enzyme assay; series mostly up to 76.9 µM. The procedure, abridged:
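Enzyme 2 nM + cpd (0.7 nM–77 uM titration) + 4-MU-alpha-Gal 80 uM, pH 5.9 citrate/Tween-20, RT 20 min, NaOH/glycine stop pH 10, fluor 365/440. Normalized to no-enzyme and full-activity controls; Hill-fit AC50.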

The target in experiment [4] is Cytochrome P450 2C19 (Homo sapiens) (UniProt P33261). Description: qHTS Assay for Inhibitors and Substrates of Cytochrome P450 2C19 (AID 899). Also: nearly all actives have a fitted effect of over 60% in size. Also: potency is read from the fitted curve at half-maximal effect. Particulars: recombinant CYP2C19, luciferin-H EGE luminescence; series mostly up to 57.1 µM. The procedure, abridged:
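5 nM human CYP2C19 with 10uM Luciferin-H EGE (at KM) in 50mM KPO4, compound preincubated 10 min at 37C, then NADPH regeneration for 60 min at 37C. Luciferin read by luminescence after detection reagent; normalized to 57uM ketoconazole as full inhibition.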

For experiment [5], the target named is Cytochrome P450 2D6 (Homo sapiens) (UniProt P10635). Description: qHTS Assay for Inhibitors and Substrates of Cytochrome P450 2D6 (AID 891). Also: potency is read from the fitted curve at half-maximal effect; nearly all actives have a fitted effect of over 60% in size. Particulars: recombinant CYP2D6, luciferin-ME EGE luminescence; series mostly up to 57.1 µM. The procedure, abridged: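 Luminescent read-out of luciferin formed by 5 nM human CYP2D6 demethylating 30 uM Luciferin-ME EGE (Km level) over 60 min at room temperature after NADPH regeneration addition. Data normalized to full inhibition by 1.43 uM quinidine.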

Experiment [6] can be described thus: qHTS Assay for Identification of Small Molecule Antagonists for Thrombopoietin (TPO) Signaling Pathway (AID 918). Also: potency is read from the fitted curve at half-maximal effect; nearly all actives have a fitted effect of over 60% in size. Particulars: TPO-dependent cell signaling reporter, antagonist mode. In short, it runs like this: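 Inhibition read as reduced luciferase luminescence after 24 h at 37 C in IL-3-deprived Ba/F3 cells carrying human TPO receptor and GPIIb-promoter reporter, stimulated with 26 pM TPO (final, its EC50) alongside compound.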

Experiment [7] concerns the target Muscarinic acetylcholine receptor M1 (Rattus norvegicus) (UniProt P08482). Description: qHTS Assay for Antagonists of Acetylcholine Muscarinic M1 Receptor: Kinetic Measurement of Intracellular Calcium Response (AID 943). Also: potency is read from the fitted curve at half-maximal effect; nearly all actives have a fitted effect of over 75% in size. Particulars: M1-expressing cells, kinetic intracellular calcium fluorescence; series mostly up to 35.3 µM. In short, it runs like this: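 Antagonism measured as reduction of carbachol-evoked (EC80, 100 nM final) calcium flux in rat M1-CHO cells after 10 min compound exposure. Fluo-4 signal read kinetically; ratio of maximal to basal fluorescence.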

The target is the same in experiment [8]. Description: qHTS Assay for Antagonists of Acetylcholine Muscarinic M1 Receptor: Measurement of IP-One Response (AID 944). Also: potency is read from the fitted curve at half-maximal effect; nearly all actives have a fitted effect of over 75% in size. As to conditions: CHO-M1 cells, IP-One HTRF, antagonist mode; series mostly up to 46.1 µM. In short, it runs like this: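 IP1 accumulation measured via TR-FRET between d2-IP1 and Eu-cryptate anti-IP1 antibody after carbachol (200 nM, EC80) stimulation for 30 min; rat M1-transfected CHO cells received compound 10 min before agonist.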

Experiment [9] is described as follows: Confirmation and Secondary Assay for Modulators of Hemoglobin Beta Chain Splicing at IVS2 654 locus (AID 910).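 Also: HeLa cells stably carrying EGFP split by mutant beta-globin IVS2-654 intron.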 As to conditions: HeLa EGFP-654 splicing reporter, GFP fluorescence, 48 h; series mostly up to 46.1 µM. In short, it runs like this:
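HeLa cells stably expressing EGFP interrupted by β-globin IVS2-654 intron, seeded overnight in Opti-MEM/2% FCS, then treated 2 days at 37 °C. Restored splicing read as total peak GFP intensity per well by laser scanning cytometry (488 nm excitation, 500–520 nm emission); 500 nM antisense PNA as control.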

Experiment [10] is described as follows: Confirmation and Secondary Assay for Modulators of Hemoglobin Beta Chain Splicing at IVS2 705 locus (AID 930).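 Also: HeLa cells stably expressing the EGFP-705 splicing reporter; GFP fluorescence per well restored by corrected splicing of the IVS2-705 intron in EGFP.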 Particulars: HeLa EGFP-705 splicing reporter, GFP fluorescence, 48 h; series mostly up to 46.1 µM. In short, it runs like this:
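Stable HeLa line with EGFP disrupted by mutant beta-globin intron 2 (705). Overnight attachment, then 2 days of compound at 37C, 5% CO2. Signal: peak GFP intensity summed over objects 5-250 µm.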

Unmarked numbers belong to inactive results. Inconclusive results are not listed. Where a call stands in place of a potency, no number is given. The source made the active and inactive calls. Calls follow the shape of the dose curve; as a rule, active = well fitted curve in the direction sought with a large enough effect; inconclusive = small, poorly fitted or top-dose-only effect, or another doubt; inactive = no such curve, though single readings can be large; an effect the other way counts as inactive or inconclusive.

Chain of Cytochrome P450 2C19 (Homo sapiens) (P33261 whole entry, looked up): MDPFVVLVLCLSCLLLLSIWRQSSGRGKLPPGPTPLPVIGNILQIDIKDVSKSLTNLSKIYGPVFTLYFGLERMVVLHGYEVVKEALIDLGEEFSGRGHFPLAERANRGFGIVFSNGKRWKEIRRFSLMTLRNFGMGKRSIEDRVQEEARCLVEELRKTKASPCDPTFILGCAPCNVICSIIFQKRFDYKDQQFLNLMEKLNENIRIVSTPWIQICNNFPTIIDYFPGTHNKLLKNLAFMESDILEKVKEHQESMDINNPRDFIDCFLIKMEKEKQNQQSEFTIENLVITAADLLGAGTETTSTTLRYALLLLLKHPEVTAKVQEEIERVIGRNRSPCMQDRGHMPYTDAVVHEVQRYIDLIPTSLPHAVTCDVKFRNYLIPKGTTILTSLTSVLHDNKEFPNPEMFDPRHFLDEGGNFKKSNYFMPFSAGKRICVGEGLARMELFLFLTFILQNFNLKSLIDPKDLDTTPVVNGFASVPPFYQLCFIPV
Chain of Alpha-galactosidase (Coffea arabica) (Q42656 whole entry, looked up): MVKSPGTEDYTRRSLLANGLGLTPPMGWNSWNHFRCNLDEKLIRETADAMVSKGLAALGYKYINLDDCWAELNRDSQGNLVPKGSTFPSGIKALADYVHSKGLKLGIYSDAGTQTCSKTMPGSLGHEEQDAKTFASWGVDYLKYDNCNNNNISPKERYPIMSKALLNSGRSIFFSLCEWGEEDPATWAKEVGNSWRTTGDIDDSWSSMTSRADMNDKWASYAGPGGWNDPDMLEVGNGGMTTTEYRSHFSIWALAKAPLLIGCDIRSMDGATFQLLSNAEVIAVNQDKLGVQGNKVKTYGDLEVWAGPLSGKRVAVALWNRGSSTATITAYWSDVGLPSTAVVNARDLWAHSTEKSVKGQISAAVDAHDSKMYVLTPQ
Chain of Muscarinic acetylcholine receptor M1 (Rattus norvegicus) (P08482 whole entry, looked up): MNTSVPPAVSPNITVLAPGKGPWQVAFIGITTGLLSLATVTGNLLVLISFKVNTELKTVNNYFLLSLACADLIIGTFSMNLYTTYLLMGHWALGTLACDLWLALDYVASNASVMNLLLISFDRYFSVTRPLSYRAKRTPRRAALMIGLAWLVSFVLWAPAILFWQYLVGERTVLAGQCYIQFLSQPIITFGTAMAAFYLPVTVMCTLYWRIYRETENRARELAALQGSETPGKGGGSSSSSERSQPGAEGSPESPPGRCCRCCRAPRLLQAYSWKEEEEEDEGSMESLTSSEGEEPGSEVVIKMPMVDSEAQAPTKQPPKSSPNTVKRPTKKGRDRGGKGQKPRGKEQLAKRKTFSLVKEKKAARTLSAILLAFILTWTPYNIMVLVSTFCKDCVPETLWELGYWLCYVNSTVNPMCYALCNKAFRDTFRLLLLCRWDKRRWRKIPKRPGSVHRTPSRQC
Chain of Cytochrome P450 2D6 (Homo sapiens) (P10635 whole entry, looked up): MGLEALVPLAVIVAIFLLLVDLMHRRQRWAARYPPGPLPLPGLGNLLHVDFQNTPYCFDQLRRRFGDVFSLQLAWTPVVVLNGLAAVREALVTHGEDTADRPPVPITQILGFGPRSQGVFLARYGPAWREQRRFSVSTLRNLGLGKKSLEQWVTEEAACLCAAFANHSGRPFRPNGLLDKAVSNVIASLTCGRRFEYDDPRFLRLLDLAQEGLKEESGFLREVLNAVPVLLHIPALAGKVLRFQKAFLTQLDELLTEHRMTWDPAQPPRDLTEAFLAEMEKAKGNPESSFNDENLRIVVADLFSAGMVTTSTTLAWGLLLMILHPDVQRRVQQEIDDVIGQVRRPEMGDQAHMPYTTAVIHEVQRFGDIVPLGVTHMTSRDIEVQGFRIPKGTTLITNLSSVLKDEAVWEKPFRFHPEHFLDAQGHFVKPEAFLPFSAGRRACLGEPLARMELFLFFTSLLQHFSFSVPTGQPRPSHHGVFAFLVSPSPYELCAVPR
Chain of Pyruvate kinase (Leishmania mexicana) (Q27686 2-499 E452W): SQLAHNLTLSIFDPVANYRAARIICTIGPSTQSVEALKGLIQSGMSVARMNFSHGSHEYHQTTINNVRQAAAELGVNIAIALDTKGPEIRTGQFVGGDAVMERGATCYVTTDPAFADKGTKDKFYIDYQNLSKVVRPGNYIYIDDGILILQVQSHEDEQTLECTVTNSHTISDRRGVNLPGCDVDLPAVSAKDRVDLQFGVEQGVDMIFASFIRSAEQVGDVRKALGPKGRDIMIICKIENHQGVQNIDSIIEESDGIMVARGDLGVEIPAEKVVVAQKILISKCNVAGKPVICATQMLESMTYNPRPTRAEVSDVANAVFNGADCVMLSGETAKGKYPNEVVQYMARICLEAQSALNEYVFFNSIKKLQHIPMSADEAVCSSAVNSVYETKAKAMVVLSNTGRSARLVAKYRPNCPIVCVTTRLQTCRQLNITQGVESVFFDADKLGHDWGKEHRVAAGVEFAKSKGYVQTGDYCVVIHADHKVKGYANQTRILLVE

For the molecule `CC(C)[C@@H]1NC(=O)[C@H](CCCCN)NC(=O)[C@H](Cc2c[nH]c3ccccc23)NC(=O)[C@H](Cc2ccc(O)cc2)NC(=O)[C@H](C)N(C)C(=O)[C@H](Cc2ccccc2)NC1=O`, in [1], the Potency result was “inactive”. For the same molecule, the result in experiment [2] and in experiment [3] was inactive.
For `C[C@@H]1OC=C2[C@@H](O)[C@H]3O[C@H]3C(=O)[C@@]23[C@H]1[C@H]1C2=C([C@@H](O)[C@H]4O[C@@H]4C2=O)[C@@H]3O[C@@H]1C`, the activity, negative = inhibition in [4] is 53.9% [at 11.4 µM].
For the molecule `C[C@H](Oc1ccc(Oc2cnc3ccc(Cl)cc3n2)cc1)C(=O)O`, the outcome in experiment [2] was inactive.
On the same count and under the same terms, in the case of `CC(C)NC[C@@H](O)COc1ccc(CCOCC2CC2)cc1` it was “inactive”; in that of `C/C=C1\C(=O)C[C@@H]2[C@@H]3CCC4=CC(=O)CC[C@@]4(C)[C@H]3CC[C@@]12C`, “inactive”; in that of `CC(=O)[C@@]1(O)Cc2c(O)c3c(c(O)c2[C@H](O[C@H]2C[C@H](N)[C@H](O)[C@H](C)O2)C1)C(=O)c1ccccc1C3=O`, “inactive”.
On to `CC(=O)[C@@]1(O)CC[C@@H]2[C@@H]3CCC4=CC(=O)CC[C@@]4(C)[C@H]3CC[C@]21C`, for which, in [2], the molecule was classed as inactive.
The same measure, in the same setting: for `CNCC[C@H](Oc1ccccc1C)c1ccccc1` the value was “inactive”.
Consider `O=NN(Cc1ccc(Cl)cc1)[C@@H](C(=O)O)c1ccccc1`, for which the Potency in experiment [4] was 0.398 µM (active).
Turning to `C=C(Br)CN(C)CC(=C)Br`, the activity, negative = inhibition in experiment [4] is 46.7% [at 11.4 µM].
Take `CCCCC[C@H](CC(=O)NO)C(=O)N[C@@H](C(=O)N1CCC[C@H]1CO)C(C)C`: the molecule was called inactive in [2].
With `N#CC(=C(/N)Sc1ccccc1N)/C(C#N)=C(/N)Sc1ccccc1N`, in [5], the Potency was 0.02 µM (active). In addition, the result in experiment [2] and in experiment [3] was inactive.
As to `NC[C@@H]1O[C@@H](O[C@H]2[C@@H](O)[C@H](O[C@@H]3[C@H](O)[C@H](N)C[C@H](N)[C@H]3O[C@@H]3O[C@@H](CO)[C@H](O)[C@H](O)[C@@H]3N)O[C@H]2CO)[C@H](N)[C@H](O)[C@@H]1O`, the result in experiment [2] was inactive.
In the case of `Cc1nnc(SCC2=C(C(=O)O)N3C(=O)[C@@H](NC(=O)Cn4cnnn4)[C@@H]3SC2)s1`, in [2], the result was inactive.
The same measure, in the same setting: for `C[C@]1(C2CCCC2)Cc2cc(OCC(=O)O)c(Cl)c(Cl)c2C1=O` the value was “inactive”; for `CCCCCN(CCCCC)C(=O)[C@H](CCC(=O)O)NC(=O)c1ccc(Cl)c(Cl)c1`, “inactive”.
For the molecule `C=C(CO)[C@H]1Cc2c(ccc3c2O[C@H]2COc4cc(OC)c(OC)cc4[C@@H]2C3=O)O1`, the Potency in experiment [4] is 5.01 µM (active).
With `Cc1ccc(C(=O)O[C@@H](C(=O)O)[C@@H](OC(=O)c2ccc(C)cc2)C(=O)O)cc1` (tested in a mixture with another compound), the Potency entry in experiment [4] was “inactive”. Moreover, the molecule was classed as inactive in experiment [2] and in experiment [3].
Take `N[C@H](CCC(=O)N[C@H](CSN=O)C(=O)NCC(=O)O)C(=O)O`: the Potency in experiment [4] is 1.58 µM (active). Further, the molecule was classed as inactive in [3].
`CC[C@@H]1CN2CCc3cc(OC)c(OC)cc3[C@H]2C[C@@H]1C[C@@H]1NCCc2cc(OC)c(OC)cc21`: in [6], the Potency is 0.0631 µM (active). Moreover, the molecule was classed as inactive in [2] and in experiment [3].
As to `CC(=O)O[C@@H]1[C@H]([N+]2(C)CCCCC2)C[C@@H]2[C@@H]3CC[C@@H]4C[C@@H](OC(C)=O)[C@H]([N+]5(C)CCCCC5)C[C@@]4(C)[C@H]3CC[C@]21C`, the Potency in [7] was 8.91 µM (active); in experiment [8] it was 14.1 µM (active). Moreover, the result in [2] and in experiment [3] was inactive.
For the molecule `CC1CC(C)C(=O)[C@H](C(O)CC2CC(=O)NC(=O)C2)C1` (some centres not stated), the Potency result in experiment [9] was “inactive”. Besides, the call in experiment [10] was inactive.
In the case of `CC[C@]1(O)C[C@H]2CN(CCc3c([nH]c4ccccc34)[C@](C(=O)OC)(c3cc4c(cc3OC)N(C=O)[C@H]3[C@@](O)(C(=O)OC)[C@H](OC(C)=O)[C@@]5(CC)C=CCN6CC[C@]43[C@H]65)C2)C1`, the molecule was called inactive in experiment [2].
With `Nc1ncnc2c1ncn2[C@@H]1O[C@@H](COP(=O)(O)OP(=O)(O)OP(=O)(O)OP(=O)(O)OC[C@@H]2O[C@@H](n3cnc4c(N)ncnc43)[C@@H](O)[C@H]2O)[C@H](O)[C@@H]1O`, in experiment [2], the result was inactive.
On to `C=C(C)C1Cc2c(ccc3c2OC2COc4cc(OC)c(OC)cc4C2C3=O)O1` (configuration not stated), for which, in [9], the Potency entry was “inactive”. The call in experiment [10] was inactive.
As to `C=CCN1CC[C@]23c4c5ccc(O)c4OC2C(=O)CC[C@]3(O)C1C5` (some centres not stated), the Potency result in experiment [9] is “inactive”. The call in experiment [10] was inactive.
For `O=C(/C=C\c1ccc(O)c(O)c1)OCCc1ccccc1`, the call in experiment [2] and in experiment [3] was inactive.
Regarding `Cn1cc(C(F)(F)F)nc1-c1ccc(OC[C@@H](O)CNCCOc2ccc(O)c(C(N)=O)c2)cc1`, the molecule was called inactive in experiment [2] and in experiment [3].
With `COc1cc2c(cc1C(F)(F)F)N(C(=O)Nc1cc(F)cc(-c3cccnc3)c1)CC2`, the result in experiment [2] and in experiment [3] was inactive.
`CO/N=C(\C(=O)N[C@@H]1C(=O)N2C(C(=O)O)=C(CSc3nc(=O)c(O)nn3C)CS[C@@H]12)c1csc(N)n1`: the result in experiment [2] and in experiment [3] was inactive.
As to `Cc1ccccc1/C=C\C1=NCCN1`, the outcome in [2] and in [3] was inactive.
`N=c1ccn2c(n1)O[C@@H]1[C@@H](O)[C@H](CO)O[C@H]12`: the result in experiment [2] and in experiment [3] was inactive.
For `COc1cc(=O)n(C)c2c(OC[C@@H](O)C(C)(C)O)cccc12`, the outcome in [2] and in [3] was inactive.
`CC(N)=NCCCC[C@H](N)C(=O)O`: the outcome in experiment [2] and in experiment [3] was inactive.
